Reference: PubChem BioAssay AID651813 (National Center for Advancing Translational Sciences (NCATS), 2012)
About 1,100 (52%) of roughly 2,100 compounds were called active. Roughly 27% stayed inconclusive and do not appear here. So high a share suggests a set chosen from earlier hits. The list shows a part of the results. A number with no mark means an inactive call. The call rests on the fitted dose curve; in most records, active means well fitted inhibition curve with a large enough effect; inconclusive means small, poorly fitted or top-dose-only effect; inactive means no such curve, though single readings can be large or run the other way.

Target: DNA dC->dU-editing enzyme APOBEC-3G (Homo sapiens) (UniProt Q9HC16)
Sequence (Q9HC16 whole entry, looked up): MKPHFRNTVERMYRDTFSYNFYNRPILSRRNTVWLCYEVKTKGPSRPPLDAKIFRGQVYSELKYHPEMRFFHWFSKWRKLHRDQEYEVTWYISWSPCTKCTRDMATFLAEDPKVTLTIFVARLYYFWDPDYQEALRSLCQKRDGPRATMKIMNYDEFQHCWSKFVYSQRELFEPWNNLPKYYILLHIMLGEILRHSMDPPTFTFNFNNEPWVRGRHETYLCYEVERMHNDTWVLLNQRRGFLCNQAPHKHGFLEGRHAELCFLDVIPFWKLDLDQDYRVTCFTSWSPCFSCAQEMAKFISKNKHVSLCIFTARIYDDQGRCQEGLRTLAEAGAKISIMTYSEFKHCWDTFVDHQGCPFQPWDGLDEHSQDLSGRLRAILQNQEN
Assay: qHTS for inhibitors of Vif-A3G interactions: Cherry picks counterscreen;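 further: hits raise yellow fluorescence by blocking Vif-driven A3G-eYFP degradation; nearly all actives have a fitted effect of over 70% in size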;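 on max response: max response given as percent of control signal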
Settings: HeLa A3G-eYFP + Vif (tagged APOBEC3G with the HIV-1 protein that degrades it), eYFP fluorescence, 24 h
Text: The recent discovery and characterization of host restriction factors, which provide a potent defense to invading retroviruses, has provided new targets for antiviral drug development. APOBEC3G (A3G) and APOBEC3F (A3F) are potent cytidine deaminases that block HIV-1 replication; HIV-1 expresses the Vif protein, which counteracts A3G and A3F by binding to them and inducing their proteasomal degradation. The Vif-A3G and Vif-A3F interactions provide two potential targets for development of small molecules which can interfere with the ability of Vif to degrade A3G or A3F. […] To identify inhibitors that can interfere with Vif mediated degradation of A3G and A3F, we have developed Hela cell lines that stably express A3G or A3F tagged with eYFP at the C-terminal end (A3G-eYFP or A3F-eYFP, respectively) and Vif. In the absence of an inhibitor, Vif induces degradation of A3G-eYFP and A3F-eYFP, and the cells are not fluorescent. In the presence of an inhibitor, it is expected that Vif will be unable to degrade A3G-eYFP and/or A3F-eYFP, resulting in an increase in yellow fluorescence. In this counterscreen assay, Vif A3G was screened against the cherry picks ordered from the MLSMR. NIH Chemical Genomics Center [NCGC] NIH Molecular Libraries Probe Centers Network [MLPCN] MLPCN Grant: MH093245 Assay Submitter (PI): Vinay Pathak, National Cancer Institute
A3G-Vif cells were harvested from T225 flask and resuspended in phenol free OPTI-MEM medium with 5% FBS. Then 5 uL of 140,000 cells/mL resuspended cells was dispensed into each well of low base Aurora COC 1,536-well plates (black walled, clear bottom) using a Multidrop Combi dispenser. After overnight culture at 37 deg C with 5% CO2, a total of 23 nL of compounds at 5 selected concentrations from the NPC or positive control (2 mM stock of MG132) in DMSO was transferred to each well of the assay plate using a pintool (Kalypsys, San Diego, CA), and the plates were further incubated at 37 deg C with 5% CO2 for 24 hours. After that, the plates were measured on Acumen Explorer (TTP Lab Tech). The fluorescence was detected by 488 nm/Ex and […].
Potency means the concentration at half of the fitted maximal effect.

Structure (SMILES)	max response [%]	Potency
CC(C)Cn1c(N)c(C(=O)COC(=O)c2ccc([N+](=O)[O-])o2)c(=O)n(C)c1=O	8.96	–
O=C(CC1CC2CCC1C2)Nc1nc(-c2ccccn2)cs1 (stereo not given)	10.6	–
CCc1ccc(C(=O)NC(=S)Nc2ccc(N3CCOCC3)cc2)cc1	0.165	–
O=C1S/C(=C/c2ccc(N3CCOCC3)o2)C(=O)N1Cc1ccc(F)cc1	–	7.04 µM (active)
Cc1ccc(/C=N/NC(=O)c2nc3nc(C)cc(C)n3n2)cc1	-10.8	–
CC1(C)Cc2c(sc3ncnc(NNC(=S)NCc4ccccc4)c23)CO1	–	12.5 µM (active)
COc1ccc(NC(=O)C2Cc3c(-c4cccc(C(C)=O)c4)ccnc3O2)cc1 (stereo not given)	–	3.96 µM (active)
O=C1/C(=C\c2ccc(O)cc2)SC(=S)N1Cc1ccccc1	39.2	–
COc1ccccc1CCC(=O)Nc1ccc2c(c1)c(=O)n(C)n2Cc1ccc(F)cc1	–	17.7 µM (active)
COc1ccc(NC(=O)C2(C)Cc3c(-c4cccc(NC(C)=O)c4)ccnc3O2)cc1 (stereo not given)	–	1.77 µM (active)
Cc1ccc(N=C2NC(=O)/C(=C/c3cccn3C)S2)cc1	–	14 µM (active)
N#CC1=C(N)Oc2cc(N)ccc2C1C1CC=CCC1 (stereo not given)	–	5.59 µM (active)
CCOc1ccc(/C=N/NC(=O)c2cc3c(OC)cccc3[nH]2)cc1	2.03	–
N#C/C(=C\c1ccc(N2CCCCC2)o1)C(N)=O	–	15.8 µM (active)
Cc1c(C(=O)Nc2ccc(C(C)C)cc2)sc2nc3n(c(=O)c12)CCC3	6.74	–
NC(=S)N/N=C/c1ccccc1OC(=O)/C=C/c1ccccc1	5.74	–
Cc1c(NC(=O)c2csc3c2CCCC3)c(=O)n(-c2ccccc2)n1C	-8.09	–
O=C1/C(=C\c2cc([N+](=O)[O-])ccc2O)SC(=S)N1Cc1ccc(Cl)cc1	–	18.4 µM (active)
Nc1c(C(=O)Nc2ccc(S(=O)(=O)N3CCCC3)cc2)sc2nc3cc4c(cc3cc12)CCC4	–	10.3 µM (active)
CCCCN1C(=O)C2Cc3c([nH]c4ccccc34)CN2C1=S (stereo not given)	–	15.8 µM (active)
COc1ccc(OCCCC(=O)N2CCN(S(=O)(=O)c3cccc(F)c3)CC2)cc1	2.87	–
COc1ccc(-c2nnc(SCC(=O)NCc3ccccc3)nc2-c2ccc(OC)c(OC)c2)cc1OC	–	2.59 µM (active)
C/C(=N\Nc1nc(C)cc(-c2ccccc2)n1)c1ccc(F)cc1	-5.07	–

Structure (SMILES)	max response [%]	Potency
Cc1c(N=C2N=C(NC(=O)c3cccs3)c3ccccc32)c(=O)n(-c2ccccc2)n1C	–	12.5 µM (active)
CC(C)CC[n+]1ccccc1/C=C/c1ccc(N(C)C)cc1	–	16.4 µM (active)
Cc1ccsc1/C=N\NC(=O)c1n[nH]c2c1CCC2	–	7.04 µM (active)
CCOC(=O)N1CCN(/C=C(\C#N)c2nc3ccccc3s2)CC1	–	23.1 µM (active)
CNC(=O)C(Sc1nc(C)nc2c1oc1ccccc12)C(C)=O (stereo not given)	-16.6	–
COc1ccc2c(c1)c1nc3ccccc3nc1n2Cc1ccc(OC(C)C)c(OC)c1	–	23.1 µM (active)
CC[n+]1c(/C=C/Nc2ccccc2)oc2ccc(OC)cc21	–	14.6 µM (active)
CCC1CCCCN1CCCNC(=O)c1ccc2c(c1)N(Cc1ccccc1F)C(=O)c1ccccc1S2(=O)=O (stereo not given)	–	4.61 µM (active)
COc1c(-c2ccc(O)c(O)c2)oc2cc(O)cc(O)c2c1=O	–	7.9 µM (active)
S=C(NC1CCCCC1)N(CCc1ccccc1)CCc1ccccc1	-10.7	–
COc1ccc(-c2cc3ccccc3oc2=O)cc1NC(=S)NC(=O)c1ccc2c(c1)OCCO2	-2.77	–
N=c1n(CC(=O)c2ccc([N+](=O)[O-])cc2)c2ccccc2n1Cc1ccccc1	–	20.6 µM (active)
CC(C)CC(=O)NC(=S)N(Cc1ccccc1)Cc1ccccc1	-12.5	–
COc1cc(C2C3=C(COC3=O)Oc3cc4c(cc32)OCO4)ccc1OC(C)=O (stereo not given)	–	1.77 µM (active)
O=C(N/N=C/c1ccc2c(c1)OCO2)c1cc(-c2ccco2)nc2ccccc12	–	9.94 µM (active)
Cc1onc(-c2c(F)cccc2Cl)c1C(=O)O/N=C(\N)c1ccc([N+](=O)[O-])o1	19.3	–
CCCOc1cc(N(CC)CC)ccc1/C=C(/C#N)c1nc2ccc(C)cc2[nH]1	37.6	–
Cc1ccc2nc(C)c(C(=O)NN=C3CCCCCC3)n2c1	-10.3	–
CCOC(=O)CCc1ccc(NC(=O)/C=C/c2ccc([N+](=O)[O-])o2)cc1	–	11.6 µM (active)
O=C(NCc1cccc(F)c1)c1cccc2c1C(=O)c1ccc(N3CCCC3)cc1S2(=O)=O	–	17.7 µM (active)
N#Cc1c(C(F)(F)F)cc(-c2cccs2)nc1SCC(=O)Nc1ccc(Cl)cc1	–	10.3 µM (active)
CCn1cc(/C=C/c2cc[n+](C)cc2)c2ccccc21	–	1.77 µM (active)
